An excerpt weighted towards active compounds, which were near 5.7% of everything screened.
hgDAF-12 ag – H. glycines DAF-12 receptor agonists, primary screen, cell-based, luminescence, HEK293, GAL4 fusion, UAS-luciferase | Nuclear hormone receptor DAF-12 (Heterodera glycines), GAL4 fusion | HEK293 GAL4-hgDAF12 UAS-luciferase reporter, agonist luminescence; normalized to butyrate control | activation, % at 6.8 µM | hit rate 1.8% among 370,000 | AID 687014, 2013;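 active means activation above a cutoff set at the mean of all screened compounds plus 3 SD, cut at about 10% in these data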;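 further: 0% = DMSO wells and 100% = sodium butyrate wells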
DAX1 inh-1 – DAX1 (NR0B1) inhibitors, primary screen, cell-based, HEK293, Gal4-DAX1, luciferase luminescence. Nuclear receptor subfamily 0 group B member 1 (Homo sapiens), P51843. HEK293 Gal4-DAX1 luciferase reporter. inhibition, % at 6.75 µM. hit rate 0.99% among 340,000. AID 504766, 2011;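 active means inhibition above the mean over all tested compounds plus 3 SD, cut at about 4.2% in these data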;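 further: 0% = DAX1-transfected cells with DMSO and 100% = empty-vector control cells with DMSO; inhibition shows as a rise in luminescence from relieved DAX1 repression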
Target sequence (P51843 207-470 limits assumed): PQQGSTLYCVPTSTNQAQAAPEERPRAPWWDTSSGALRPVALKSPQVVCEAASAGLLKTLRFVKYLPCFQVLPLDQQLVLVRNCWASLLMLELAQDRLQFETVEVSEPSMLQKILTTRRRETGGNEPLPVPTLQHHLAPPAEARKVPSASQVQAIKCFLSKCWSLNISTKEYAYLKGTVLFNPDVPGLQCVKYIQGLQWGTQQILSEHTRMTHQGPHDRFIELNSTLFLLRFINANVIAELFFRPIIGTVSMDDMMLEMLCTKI
ssDAF12 agonist – S. stercoralis DAF-12 nuclear receptor activators, primary screen, cell-based, luminescence, HEK293, GRIP1 co-expression, lit1-tk-luc; hit rate 1% among 370,000; activation, % at 6.8 µM; Nuclear hormone receptor DAF-12 (Strongyloides stercoralis); AID 652126, 2013; HEK293 ssDAF-12/GRIP1 lit1-tk-luc reporter; % of 3 µM dafachronic acid response;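 active means activation above the mean over all tested compounds plus 3 SD, cut at about 0.9% in these data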;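 further: 0% = DMSO-only wells and 100% = 3 µM delta7-dafachronic acid wells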
AHR act – AHR activators, primary screen, cell-based, luminescence, luciferase reporter, human; Aryl hydrocarbon receptor (Homo sapiens), P35869; AHR-responsive luciferase reporter cells; activation, % at 5 µM; hit rate 2.5% among 320,000; AID 2796, 2010; in the data active means activation above about 47%;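 further: 0% = vehicle wells and 100% = reference agonist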
hcDAF-12 act – H. contortus DAF-12 nuclear receptor activators, primary screen, cell-based, luminescence, HEK293, lit1-tk-luc reporter. HEK293 hcDAF-12 lit1-tk-luc reporter; 0% DMSO, 100% Δ7-dafachronic acid. activation, % at 6.8 µM. hit rate 1.4% among 370,000;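 active means activation above the mean of all tested compounds plus 3 SD, cut at about 5.5% in these data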;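 further: 100% = response to 3 µM Δ7-dafachronic acid high control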
DAX1 inh-2 – DAX1 (NR0B1) inhibitors on StAR promoter, primary screen, cell-based, luminescence, SF-1 (NR5A1), full-length DAX-1; HEK293T StAR-luciferase reporter, SF-1/DAX-1 repression relief; inhibition, % at 6.8 µM; hit rate 1.1% among 370,000;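 active means inhibition above the mean over all tested compounds plus 3 SD, cut at about 3.6% in these data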;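 further: 0% = DAX-1 cells with DMSO and 100% = cells lacking DAX-1 with DMSO; higher inhibition means more luminescence from relief of DAX-1 repression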
* hit, by the source's call; . = not tested or not shown.

SMILES | hgDAF-12 ag | DAX1 inh-1 | ssDAF12 agonist | AHR act | hcDAF-12 act | DAX1 inh-2
CC1CCc2c(sc(NC(=O)c3ccc(Cn4cc([N+](=O)[O-])cn4)o3)c2C#N)C1 (configuration not stated) | 1 | 0 | -1 | 31 | 0 | 0
O=C1CCCC2=C1C(c1ccc(OS(=O)(=O)c3ccc(Cl)cc3)cc1)C1=C(CCCC1=O)O2 | -1 | 7.2* | -1 | -1 | -1 | 0
O=C(CSc1c[nH]c2ccccc12)N1CCCc2ccccc21 | 4 | 0 | -2 | 2 | 1 | -1
Nn1c(-c2ccccc2)nc2cc(Cl)ccc2c1=O | 5 | 1 | 1.9* | 52* | 5.7* | 1
Cc1nc2nc(CSc3ccc(Cl)cc3)cc(=O)n2[nH]1 | 2 | 2 | -1 | 1 | -1 | 0
CC(Sc1nnc2c(n1)C1(C)CCC2C1(C)C)C(=O)Nc1ccccc1 (configuration not stated) | 2 | 0 | -1 | 0 | -1 | -2
COc1ccc(CNC(=O)Cc2csc(Nc3nc(=S)[nH]c4ccccc34)n2)cc1 | -3 | 1 | 1.0* | 38 | 5 | 1
Cc1ccc(S(=O)(=O)CCC(=O)Nc2cccc([N+](=O)[O-])c2)cc1 | 2 | 7.3* | -1 | 0 | 0 | 0
O=C(N/N=C/c1ccc(OCc2ccccc2)cc1)c1ccco1 | 7 | 4 | 0 | 2 | 2 | 0
O=C(CN1CCN(c2ccc([N+](=O)[O-])cc2)CC1)Nc1nccs1 | -5 | 1 | -2 | -1 | -2 | -1
CN(Cc1ccccc1)c1nc(N)c([N+](=O)[O-])c(Nc2cccc(F)c2)n1 | -1 | 0 | -1 | 48* | 0 | -1
O=C(/C(=C/c1ccc(Cl)cc1)c1nc2ccccc2[nH]1)c1cccs1 | . | -5 | . | 58* | . | .
O=C(Nc1ccccc1)OCCOc1ccccc1 | 12* | 3 | -1 | -2 | 2 | 1
COc1ccc(C(=O)Nc2ccc3ccccc3n2)c(OC)c1OC | 6 | -6 | 0 | 3 | 4 | 0
O=C(Nc1ccc2c(c1)OCCO2)C(c1ccnc2ccccc12)n1c(=O)c(-c2ccco2)nc2ccccc21 (configuration not stated) | 7 | . | 1.5* | . | 5 | 3
CCCCNC(=O)C[C@@H]1C[C@@]2(C(=O)OC)CCCCC=C2N(CCc2ccc(OC)c(OC)c2)C1=O | -3 | . | -1 | . | -3 | 1
CN(c1ccc(C(=O)N2CCN(Cc3ccccc3)CC2)cc1)S(=O)(=O)c1ccccc1 | -1 | -2 | -2 | -1 | -2 | -1
O=C1Nc2ccccc2/C1=C\C(=O)c1ccccc1 | -2 | -2 | -1 | 8 | -1 | -1
COc1ccccc1NC(=O)OC(C)c1ccc(Cl)cc1 (configuration not stated) | 0 | 4.5* | -2 | 75* | 0 | 0
Nc1c(C(=O)c2cccs2)oc2ccccc12 | 7 | 1 | 0 | 49* | 6.1* | 1
O=C(CCNC(=O)c1ccccc1Cl)NNC(=O)c1ccccc1O | 2 | 1 | 0 | 68* | -1 | 1
COCCCNC(=O)c1ccc(NS(C)(=O)=O)cc1 | -2 | 2 | -1 | -2 | 2 | 1
Cc1ccc(NC(=S)NNC(=S)NC2CCCCC2)cc1 | 8 | 0 | -2 | 50* | 0 | 0
CSc1ccc(C2c3[nH]c4ccccc4c3CCN2C(=O)c2cc(C)n(C)n2)cc1 (configuration not stated) | . | . | . | 49* | . | .
Cc1ccc2nc(CCc3ccc(N)cc3)[nH]c2c1 | 11* | 2 | 0 | 52* | 2 | 1
SMILES | hgDAF-12 ag | DAX1 inh-1 | ssDAF12 agonist | AHR act | hcDAF-12 act | DAX1 inh-2
COc1ccccc1NC(=O)CSc1nnc(Cc2cc(=O)[nH]c(=O)[nH]2)n1-c1ccccc1 | -2 | -1 | -1 | 1 | -1 | 1
Fc1ccc(NC(=S)NCc2cccnc2)cc1 | -1 | 0 | -2 | -3 | -1 | 1
COc1ccccc1C1=NOC(Cn2c(=O)c3c(ncn3C)n(C)c2=O)C1 (configuration not stated) | 1 | 0 | 0.9* | 9 | 5 | 0
COc1ccc(S(=O)(=O)N2N=C(c3ccc(NS(C)(=O)=O)cc3)CC2c2ccco2)cc1 (configuration not stated) | 2 | 2 | 1.3* | 14 | 5.6* | 1
COc1cccc(CC(NC(C)=O)C(=O)NC2CCN(c3nnnn3-c3ccccc3)CC2)c1 (configuration not stated) | 0 | 4.3* | -1 | 0 | -1 | 0
Cc1ccc(-n2nc(CC#N)c(C#N)c2N)cc1Cl | -1 | 0 | 1.3* | 68* | 5 | 0
CC(C)N(Cc1nc(-c2ccc(Cl)cc2)no1)C(=O)CCC1CCCC1 | -2 | 0 | -2 | -1 | -2 | 0
Cc1ncc([N+](=O)[O-])n1CC(=O)Nc1ccccc1 | 0 | 1 | -2 | -1 | -1 | 0
Cc1[nH]c2ccccc2c1/C=N\NC(=O)CNc1ccc2c(c1)OCO2 | 2 | 0 | -1 | 68* | 2 | 1
COCCn1c(-c2ccccc2)nc2ccccc21 | 7 | 2 | -1 | 5 | -1 | 0
Cc1ccc(Nc2ncccc2C(=O)O)cc1C | 4 | 1 | -1 | 9 | 3 | 2
COc1ccc(-c2sc3ccc(N4CCOCC4)cc3c2C#CCCO)cc1 | 1 | -1 | -1 | 97* | 0 | -1
COc1ccc2c(=O)c(Oc3ccc(C(=O)O)cc3)c(C(F)(F)F)oc2c1 | 10 | -2 | 0.9* | -5 | 3 | 4.2*
N#C/C(=C/c1ccc(-c2ccc([N+](=O)[O-])cc2)o1)C(=O)Nc1nc(-c2cccs2)cs1 | -2 | 0 | 0 | . | 0 | 0
COc1ccc(NS(=O)(=O)c2ccc(C(=O)NCC3(N4CCOCC4)CCCCC3)cc2)cc1 | -4 | 2 | -1 | -2 | -1 | 4
NNC(=O)c1ccc(COc2ccc3c(c2)CCC3)o1 | 11* | 1 | -1 | 59* | -1 | 0
CC(=O)c1cccc(NC(=O)CN(c2ccc(F)cc2)S(C)(=O)=O)c1 | -2 | -1 | -1 | 2 | -2 | 1
CC1Oc2ccccc2OC1C(=O)Nc1ccccn1 (configuration not stated) | 3 | 0 | 0 | 68* | 6.3* | 0
COc1ccc(Cl)cc1Nc1nc(-c2sc(NC(=O)c3ccccc3)nc2C)cs1 | . | . | . | 95* | . | .
